PubChem BioAssay (NCATS)
Records with an inconclusive call do not appear. The source made the active and inactive calls. Calls follow the shape of the dose curve; as a rule, active = well fitted curve in the direction sought with a large enough effect; inconclusive = small, poorly fitted or top-dose-only effect, or another doubt; inactive = no such curve, though single readings can be large or run the other way.

biological target: Nuclear receptor subfamily 1 group I member 2 (Homo sapiens) (UniProt O75469); test: Dual reporter qHTS for antagonist of Pregnane X Receptor (hPXR) against the NCATS DSHEA and TCM libraries: Luminescence Readout (AID 1920060); conditions: hPXR dual reporter cells, luciferase luminescence, antagonist mode; series mostly up to 40 µM; activity change, negative = inhibition: at the top concentration;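 also: HepG2 cells carrying hPXR luciferase reporter stimulated with rifampicin at 2 µM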
Sequence (O75469 whole entry, looked up): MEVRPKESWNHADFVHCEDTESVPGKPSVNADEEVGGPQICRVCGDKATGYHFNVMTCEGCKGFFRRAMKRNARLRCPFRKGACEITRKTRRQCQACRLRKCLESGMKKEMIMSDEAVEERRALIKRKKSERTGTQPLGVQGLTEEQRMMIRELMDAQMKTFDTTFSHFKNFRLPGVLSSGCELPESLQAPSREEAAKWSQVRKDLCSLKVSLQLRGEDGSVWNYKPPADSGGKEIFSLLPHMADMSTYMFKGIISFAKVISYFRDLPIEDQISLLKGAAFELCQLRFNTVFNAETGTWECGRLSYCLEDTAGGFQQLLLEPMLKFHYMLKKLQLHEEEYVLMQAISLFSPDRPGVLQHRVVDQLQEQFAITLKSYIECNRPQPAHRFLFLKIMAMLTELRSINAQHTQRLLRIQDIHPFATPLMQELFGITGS
Outline: (§1)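 HepG2 hPXR-Luc, 2000 cells/well, charcoal-stripped FBS medium; 5 h attach; RIF 2 uM final; 24 h 37C/5% CO2; CellTiter-Fluor 1 h, fluor 405/540; ONE-Glo 30 min RT, lum.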
Also: 0% is about no effect.

Row | Structure (SMILES) | activity change, negative = inhibition
1 | COc1ccc(C(C)=O)c(O)c1 | 39.3% (inactive)
2 | C[C@@]12C[C@@]3(O)O[C@@H](O1)[C@]1(COC(=O)c4ccccc4)[C@@H]3C[C@@]12O[C@@H]1O[C@H](CO)[C@@H](O)[C@H](O)[C@@H]1O | 27.5% (inactive)
3 | O=C1c2c(O)cccc2[C@@H]([C@@H]2O[C@H](CO)[C@@H](O)[C@H](O)[C@H]2O)c2cc(CO)cc(O)c21 | -11.8% (inactive)

tested on: not listed separately; test: Dual reporter qHTS for antagonist of Pregnane X Receptor (hPXR) against the NCATS DSHEA and TCM libraries: Fluorescence Readout (AID 1920061); conditions: PXR dual reporter cells, antagonist mode; series mostly up to 40 µM; activity change, negative = inhibition: at the top concentration
Outline: as §1

Row | Structure (SMILES) | activity change, negative = inhibition
4 | COc1ccc(C(C)=O)c(O)c1 | 4.37% (inactive)
5 | C[C@@]12C[C@@]3(O)O[C@@H](O1)[C@]1(COC(=O)c4ccccc4)[C@@H]3C[C@@]12O[C@@H]1O[C@H](CO)[C@@H](O)[C@H](O)[C@@H]1O | 2.98% (inactive)
6 | O=C1c2c(O)cccc2[C@@H]([C@@H]2O[C@H](CO)[C@@H](O)[C@H](O)[C@H]2O)c2cc(CO)cc(O)c21 | -25% (inactive)
7 | C=C(C)[C@@H]1CC[C@]2(C(=O)O)CC[C@]3(C)[C@H](CC[C@@H]4[C@@]5(C)CC[C@H](O)C(C)(C)[C@@H]5CC[C@]43C)[C@@H]12 | 9.05% (inactive)
